High-throughput results (PubChem BioAssay)
uPA generation = inhibitors of cell surface uPA generation; cell surface uPA generation assay, qHTS; Potency, µM (titrated, usually from 38.3 µM), inactives show at the top dose activity change, negative = inhibition, hits mostly inhibitors; actives 0.31% (n = 330,000); AID 540303; active = well fitted inhibition curve with a large enough effect; inconclusive = small, poorly fitted or top-dose-only effect; inactive = no such curve, though single readings can be large or run the other way; tested in mouse RAW 264.7 cells; also: potency is read from the fitted curve at half-maximal effect; nearly all actives have a fitted effect of over 55% in size
TDP1 cell noCPT = qHTS for Inhibitors of human tyrosyl-DNA phosphodiesterase 1 (TDP1): qHTS in cells in absence of CPT; DT40 Tdp1-/- hTDP1 cells, no CPT, ATP luminescence, 48 h; Potency, µM (doses to about 46.2 µM), for inactives: at the top dose activity change, negative = growth inhibition, most hits filed as inhibitors; actives 15% (n = 420,000); also: potency is read from the fitted curve at half-maximal effect; nearly all actives have a fitted effect of over 55% in size
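Growth of hTDP1-complemented DT40 Tdp1-knockout cells is measured by ATP luminescence after at least 48 hr compound exposure at 37 °C, with DMSO substituting for the 20 nM CPT used in the parallel screen.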
HT1080 IDH1KD tx = HT-1080 IDH1 knockdown cell toxicity (counter line). HT-1080 IDH1 knockdown viability, ATP luminescence, 48 h. Potency, µM (titrated, usually from 46.1 µM), without a hit: at the highest dose activity, negative = toxicity, most hits filed as cytotoxic. AID 686971. actives 2% (n = 360,000);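 also: potency is read from the fitted curve at half-maximal effect; 0% = DMSO wells and -100% = cell-free medium wells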
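Assay cells: HT-1080 with IDH1 knockdown, 750 per well, RPMI/5% FBS. Exposure: 48 h at 37 °C following 2 h pre-incubation. Read: CellTiter-Glo luminescence; fitted concentration-response, curve class assigned.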
TDP1 cell CPT = growth inhibition of DT40 Tdp1-/-;hTDP1 cells with camptothecin (screen for TDP1 inhibitors). chicken DT40 Tdp1-/-;hTDP1 cells + 20 nM CPT, ATP luminescence, 48 h. Potency, µM (top dose mostly 46.2 µM), without a hit: at the highest dose activity change, negative = growth inhibition, usual class: inhibitors. actives 12% (n = 420,000). AID 686979; also: potency is read from the fitted curve at half-maximal effect; nearly all actives have a fitted effect of over 55% in size
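Chicken DT40 Tdp1-/- cells stably complemented with human TDP1 were seeded at 400 cells/well in medium containing 20 nM camptothecin, exposed to pin-transferred compounds, and grown at 37 °C for at least 48 hr. Viability was read as ATP luminescence.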
HT1080-NT tox = kills 2HG-producing HT-1080-NT fibrosarcoma cells | HT-1080-NT fibrosarcoma viability, CellTiter-Glo ATP luminescence, 48 h | Potency, µM (top dose mostly 46.1 µM), without a hit: at the highest dose activity, negative = less viability, most hits filed as cytotoxic | actives 1.6% (n = 360,000) | AID 686970;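 also: NT is the 2HG producing partner of a matched IDH1 knockdown line; potency is read from the fitted curve at half-maximal effect; 0% = DMSO-treated cells and -100% = media-only wells without cells; nearly all actives have a fitted effect of over 55% in size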
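750 cells/well, RPMI + 5% FBS; 2 h settle, compound pin-transfer, 48 h at 37 degrees C. CellTiter-Glo 10 min RT, luminescence. Normalized to DMSO and media-only wells.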
IL-1B inflam inh = blocks inflammasome-driven IL-1 beta release; THP-1 LPS/ATP IL-1B secretion, AlphaLISA, 16 h; active compounds read low; activity change, % at 57.5 µM; actives 4.7% (n = 360,000); in the data active = activity change below about -50%; inconclusive = mostly about -30% to -49%
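THP-1 cells pretreated 1 hr with compounds (up to 57.5 uM final), then stimulated with LPS (250 ng/mL final) plus ATP (1.25 mM final); secreted IL-1B measured by AlphaLISA after 16 hr, decreased signal indicating inhibition.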
An asterisk follows results filed as active; i = inactive; ? = inconclusive; nt = no result given; [ ] = another dose, or the depositor's remark. Hits are enriched below; roughly 19% of the tested compounds scored in any of these assays. Unless noted, calls follow the shape of the dose curve; as a rule, active = well fitted curve in the direction sought with a large enough effect; inconclusive = small, poorly fitted or top-dose-only effect, or another doubt; inactive = no such curve, though single readings can be large; an effect the other way counts as inactive or inconclusive. Unless noted, % is scaled to controls: 0 for no effect and ±100 for the full control effect.

SMILES	uPA generation	TDP1 cell noCPT	HT1080 IDH1KD tx	TDP1 cell CPT	HT1080-NT tox	IL-1B inflam inh
COc1ccc(NC(=O)COC(=O)CCc2ccc(S(=O)(=O)N3CCOCC3)cc2)c(OC)c1	7%	8%	7%	-15%	-3%[9.24 µM]	10
CN1CCN(CCc2ccc(Cl)c(Cl)c2)CC1	nt	30µM*	nt	?	nt	nt
CC(C)c1ccc(NC(=O)c2ccc3c(c2)CCN3S(C)(=O)=O)cc1	-18%	8.2µM*	?	21µM*	-29%	-29
CC(C)(Oc1ccc(Cl)cc1)C(=O)NCC(c1ccco1)N1CCCCC1 (stereo not drawn)	5%	18µM*	1%	21µM*	1%	?
Cc1cc(C(=O)NC2CCCN(Cc3ccc(Cl)cc3)C2)c(C)o1 (stereo not drawn)	0%	?	2%	?	-2%	3
Cc1sc2ncnc(NCC3(N4CCOCC4)CCCCC3)c2c1C	-1%	23µM*	-7%[9.24 µM]	21µM*	-1%	3
COc1ccccc1OCCCn1c(C2CC(=O)N(c3ccc(F)cc3)C2)nc2ccccc21 (stereo not drawn)	nt	8.2µM*	nt	?	nt	nt
Nc1c(C(=O)c2ccccc2)sc2nsc(SCCN3CCCC3)c12	-4%	?	23µM*	?	12µM*	-104*
Fc1ccc(-c2nc(-c3c[nH]c4ccccc34)cs2)cc1	nt	-17%	nt	-30%	nt	nt
Cc1nc(SCC(=O)CC(=O)OC(C)C)c(C#N)c(C)c1C	0%	?	0%	21µM*	8%	-12
CN(C)c1ncnc2c1ccn2C1OC(CO)C(O)C1O (stereo not drawn)	-10%	8.2µM*	2.6µM*	3.3µM*	4.1µM*	-29
COc1ccc(NC(=O)c2ccccc2[N+](=O)[O-])cc1	-3%	-9%	8%	-13%	5%	1
Cc1cc(N2CCN(C(=O)c3ccco3)CC2)n2nc(-c3cccc(F)c3)cc2n1	nt	?	6%	?	2%	-24
COc1cc2c(cc1OC)C(=O)C(Br)CC2 (stereo not drawn)	nt	4.6µM*	?	3.7µM*	?	2
Nc1c(-c2ccc(F)c(F)c2)nc2ncccn12	nt	-4%	17%	12%	12%	-6
O=C(Nc1nc2ccccc2s1)c1ccc(N2CCCCC2)c([N+](=O)[O-])c1	1%	15µM*	-9%	23µM*	-20%	-11
COc1cc(OC)c(NC(=O)Cn2c(=O)nc(-c3ccccc3)c3ccccc32)cc1Cl	nt	13%	nt	-6%	nt	nt
Cc1cc(C(=O)N2CCN(c3ccc(F)cc3)CC2)c2c(C)nn(-c3cccc(Cl)c3C)c2n1	nt	15µM*	nt	21µM*	nt	nt
Cc1ccc2[nH]cc(S(=O)(=O)c3ccc(F)cc3)c(=O)c2c1	8%	9.2µM*	-2%	?	-4%	-6
CC1(C)C(OC(=O)CCC(=O)O)CC[C@]2(C)C1CC[C@@]1(C)C2C(=O)C=C2[C@@H]3C[C@@](C)(C(=O)O)CC[C@]3(C)CCC21C (stereo partly drawn)	nt	2%	nt	13%	nt	nt
CC(C)(N=NC(C)(C)C(=N)N)C(=N)N	nt	5%	nt	?	nt	nt
O=C(CSc1nnnn1-c1ccccc1)Nc1ncc2c(n1)CC(c1ccccc1)CC2=O (stereo not drawn)	nt	?	1%	16µM*	4%	27
CCCCc1nc2cc(C(=O)NCc3cc(C)n(C)n3)ccc2o1	10%	-9%	16%	4%	0%	-13
COc1ccc(C(C(=O)NCc2ccccc2)N(Cc2ccco2)C(=O)c2snc(C(N)=O)c2N)cc1 (stereo not drawn)	6%	?	-12%	?	1%	-15
COc1ccc(CCN2C(=O)C3C4C=CC(C3C2=O)C2C(=O)N(CCc3ccc(OC)c(OC)c3)C(=O)C42)cc1OC (stereo not drawn)	nt	?	-16%	10µM*	-18%	-4
SMILES	uPA generation	TDP1 cell noCPT	HT1080 IDH1KD tx	TDP1 cell CPT	HT1080-NT tox	IL-1B inflam inh
COc1ccc(-c2nnn(CC(=O)N(CC(=O)NC3CCCC3)Cc3cccs3)n2)cc1OC	nt	-23%	-18%	-15%	4%	-13
Cc1cc(C)cc(NC(=O)c2c(C)oc3nc(C)nc(N4CCCC4)c23)c1	nt	-19%	nt	?	nt	nt
CCOc1ccc(-c2nc(Cn3c(=O)cc(-c4ccccc4)c4c(C)nn(C)c43)c(C)o2)cc1	nt	4%	nt	-5%	nt	nt
COc1cc(C(O)c2nc(-c3csc4ccccc34)cs2)ccc1F (stereo not drawn)	nt	18µM*	?	?	?	-10
CNC(=S)N/N=C1\CC(c2ccccc2)Oc2ccccc21 (stereo not drawn)	nt	2.6µM*	-12%	5.2µM*	-16%	25
Cc1ccc(NC(=O)CN2C(=O)CSc3ccc(S(=O)(=O)N4CCCC4)cc32)cc1F	nt	23µM*	nt	?	nt	nt
COC(=O)C1CCN(CC(=O)Nc2ccc(OC)c(Cl)c2)CC1	-3%	5%	16%	-4%	15%	5
O=C(NCC12CC3CC(CC(C3)C1)C2)c1cc2n(n1)C(C(F)(F)F)CC(c1ccco1)N2 (stereo not drawn)	2%	15µM*	-22%	10µM*	?	-87*
COc1ccccc1CCNC(=O)C(=O)NCC1OCCN1S(=O)(=O)c1ccc2c(c1)OCCO2 (stereo not drawn)	-8%	?	-2%	?	-3%	-16
COc1ccc(CCn2c(C)cc3c(c2=O)C(c2ccc4c(c2)OCO4)C(C#N)=C(N)O3)cc1OC (stereo not drawn)	-3%	21µM*	?	13µM*	?	?
CCOC(=O)c1cnc(SSc2ncc(C(=O)OCC)c(N)n2)nc1N	12%	15µM*	-4%	23µM*	1%	0
Cc1ccc(-c2nc3cc(Cl)ccc3o2)cc1NC(=O)COc1ccc(F)cc1	nt	1%	nt	-28%	nt	nt
Fc1ccc(N/N=C2/CC(c3ccccc3)Oc3ccccc32)c(F)c1 (stereo not drawn)	3%	3%	-12%	4%	-9%	-52*
Cc1ccc(NC(=O)CN(C)S(=O)(=O)c2cccc3cccnc23)cc1	9%	?	1%	-3%	0%	-11
O=C(CNc1cccc2ccccc12)N/N=C/c1ccc(OC(=O)/C=C/c2ccco2)cc1	-4%	-28%	0%	?	-3%	-2
Cc1ccc(S(=O)(=O)CCC(=O)Nc2nnc(-c3ccc(F)cc3)o2)cc1	-9%	?	-16%	?	-10%	-59*
CC(C)CNS(=O)(=O)c1ccc(Br)cc1N1CCC[C@@H]1CO	-14%	-3%	9%	?	6%	5
Cc1c(CCOC(=O)C23CC4CC(CC(C4)C2)C3)sc[n+]1Cc1ccccc1	-4%	10µM*	3%	?	6%	-15
CC(=O)N1CCC(=NNC(=O)CSc2cc(C)c(Br)cc2C)CC1	-3%	-25%	2%	-20%	-3%	i
COc1cccc(CC(=O)NCc2ccc3c(c2)CCN3C(C)=O)c1	nt	-26%	nt	-10%	nt	nt
